Measurements published in a collection of fitness landscapes (doi:10.1016/j.celrep.2020.107928).
Whole data set: some 81,000 sequences, median “one-hybrid fitness for binding NBS DNA” near -0.1, cut for the highest 2% near 0.36. Shown is part of a subset that was picked to be rich in the highest values.

B1: Caulobacter ParB omega fusion; a variant is named by its letters at X, in order, B8GW30 (parent)
chain: MESVVVGEPGMSEGRRGLGRGLSALLGEVDAAPAQAPGEQLGGSREAPIEILQRNPDQPRRTFREEDLEDLSNSIREKGVLQPILVRPSPDTAGEYQIVAGERAWRAAQRAGLKTVPIMVRELDDLAVLEIGIIENVQRADLNVLEEALSYKVLMEKFERTQENIAQTIGKSXSHVANXMRLLXLPDEVQSYLVSGELTAXHARAIAAAADPVALAKQIIEGGLSVRETEALARKAPNLSAGKSKGGRPPRVKDTDTQALESDLSSVLGLDVSIDHRGSTGTLTITYATLEQLDDLCNRLTRGI

Variants of: B1
Experiment: one-hybrid fitness for binding NBS DNA (the Noc-binding site; scaled: cognate 1, non-cognate 0); higher = stronger binding
Details: with NBS DNA site
Outline: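 Fitness here means the log change in variant-to-wild-type read ratio between plasmids sequenced before and after selection. That scale was set so cognate equals 1 and non-cognate equals 0. The selection was a bacterial one-hybrid screen of Caulobacter ParB libraries, four specificity codons randomised, in E. coli USO carrying a HIS3 reporter with the site 19 bp from the promoter, grown 48 hours at 37°C on M9-minus-histidine with 0.1 mM IPTG and 5 mM 3-AT.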

| Variant | one-hybrid fitness for binding NBS DNA |
| --- | --- |
| AVSG | ≤ 0.2 |
| DTKE | ≤ 0.2 |
| VVTF | ≤ 0.2 |
| TFLI | ≤ 0.2 |
| TFAN | ≤ 0.2 |
| CKWT | ≤ 0.2 |
| QQNM | 0.206 |
| QQLP | ≤ 0.2 |
| QQGS | 0.443 |
| QQDS | 0.282 |
| QQNS | 0.515 |
| QQYS | 0.406 |
| QQLS | 0.373 |
| QQLH | 0.22 |
| QQGP | ≤ 0.2 |
| QQGN | ≤ 0.2 |
| DMCG | ≤ 0.2 |
| LNDN | ≤ 0.2 |
| HIRY | ≤ 0.2 |
| MHFS | ≤ 0.2 |
| ATTP | ≤ 0.2 |
| ESGF | ≤ 0.2 |
| LAAR | ≤ 0.2 |
| SNHH | ≤ 0.2 |
| VFVQ | ≤ 0.2 |

| Variant | one-hybrid fitness for binding NBS DNA |
| --- | --- |
| PNVF | ≤ 0.2 |
| NEKR | ≤ 0.2 |
| QQAS | 0.435 |
| QQFS | 0.284 |
| QQAM | ≤ 0.2 |
| VHVQ | ≤ 0.2 |
| TYPP | ≤ 0.2 |
| SRMD | ≤ 0.2 |
| YAHL | ≤ 0.2 |
| QRKT | 0.848 |
| DRKT | ≤ 0.2 |
| NRKT | 0.213 |
| QRVT | 0.69 |
| SAIP | ≤ 0.2 |
| QINI | ≤ 0.2 |
| TTVR | ≤ 0.2 |
| TTRR | 0.378 |
| TTDR | ≤ 0.2 |
| TCKR | 0.262 |
| TTKR | 0.372 |
| TTYR | ≤ 0.2 |
| LKIL | ≤ 0.2 |
| PMKT | ≤ 0.2 |
| LRKL | ≤ 0.2 |
| DLDT | ≤ 0.2 |

| Variant | one-hybrid fitness for binding NBS DNA |
| --- | --- |
| NAVF | ≤ 0.2 |
| TRTI | ≤ 0.2 |
| AVGC | ≤ 0.2 |
| RRKT | 0.814 |
| RGKT | 0.24 |
| RCVT | 0.319 |
| RRVT | 0.755 |
| RRKW | 0.351 |
| GGMT | ≤ 0.2 |
| TPSP | ≤ 0.2 |
| YMFT | ≤ 0.2 |
| KLKR | 0.319 |
| KRKR | 0.849 |
| KCVR | ≤ 0.2 |
| DRKR | 0.238 |
| DRVR | ≤ 0.2 |
| KRVR | 0.456 |
| IHAG | ≤ 0.2 |
| CWRR | ≤ 0.2 |
| HRDS | ≤ 0.2 |
| RKNS | 0.606 |
| RKDP | ≤ 0.2 |
| RKNN | ≤ 0.2 |
| RKND | ≤ 0.2 |
| RKDD | ≤ 0.2 |

| Variant | one-hybrid fitness for binding NBS DNA |
| --- | --- |
| RKDS | 0.412 |
| FIER | ≤ 0.2 |
| PSMI | ≤ 0.2 |
| ECPR | ≤ 0.2 |
| EAPF | 0.532 |
| EAPH | ≤ 0.2 |
| EAPR | 0.408 |
| EAIR | ≤ 0.2 |
| EAPS | ≤ 0.2 |
| HVLW | ≤ 0.2 |
| ITMG | ≤ 0.2 |
| VHNR | ≤ 0.2 |
| LWVP | ≤ 0.2 |
| VKGG | ≤ 0.2 |
| EIGT | ≤ 0.2 |
| RTYT | 0.494 |
| RTSP | ≤ 0.2 |
| RTRT | 0.704 |
| RTSH | 0.207 |
| RTST | 0.565 |
| RTET | 0.234 |
| RTQT | 0.537 |
| RTIT | 0.352 |
| RTQC | ≤ 0.2 |
| RTQM | ≤ 0.2 |

| Variant | one-hybrid fitness for binding NBS DNA |
| --- | --- |
| RTWT | 0.356 |
| RTPT | 0.201 |
| GGKA | ≤ 0.2 |
| AFLS | ≤ 0.2 |
| RKPM | ≤ 0.2 |
| QSHF | ≤ 0.2 |
| CTPF | ≤ 0.2 |
| PLPM | ≤ 0.2 |
| KIKM | ≤ 0.2 |
| HHNR | ≤ 0.2 |
| NSTM | ≤ 0.2 |
| RTGG | ≤ 0.2 |
| RTGT | 0.575 |
| RTGC | ≤ 0.2 |
| YFNT | ≤ 0.2 |
| RRDK | ≤ 0.2 |
| RSSK | ≤ 0.2 |
| RRSK | 0.378 |
| RCSK | ≤ 0.2 |
| RRRK | 0.41 |
| RRYK | 0.202 |
| MRQS | ≤ 0.2 |
| MFRF | ≤ 0.2 |
| LRHC | ≤ 0.2 |
| KHAS | ≤ 0.2 |

| Variant | one-hybrid fitness for binding NBS DNA |
| --- | --- |
| CVNW | ≤ 0.2 |
| REMW | ≤ 0.2 |
| IEPR | 0.427 |
| TEPR | ≤ 0.2 |
| AEPR | 0.408 |
| AEIR | ≤ 0.2 |
| IEPS | ≤ 0.2 |
| IEYR | ≤ 0.2 |
| LSRY | ≤ 0.2 |
| SFFN | ≤ 0.2 |
| EDND | ≤ 0.2 |
| AQKT | ≤ 0.2 |
| RRPP | ≤ 0.2 |
| RRIR | 0.686 |
| RCIR | 0.294 |
| RCPR | ≤ 0.2 |
| RRPR | 0.605 |
| RRID | ≤ 0.2 |
| WWTF | ≤ 0.2 |
| WLEG | ≤ 0.2 |
| FKSG | ≤ 0.2 |
| IVTP | ≤ 0.2 |
| PVGL | ≤ 0.2 |
| RKMD | ≤ 0.2 |
| RHMS | 0.386 |

| Variant | one-hybrid fitness for binding NBS DNA |
| --- | --- |
| RSMS | 0.351 |
| RPMS | ≤ 0.2 |
| RTMH | ≤ 0.2 |
| RTMD | ≤ 0.2 |
| RKMS | 0.586 |
| RHMD | ≤ 0.2 |
| RTMS | 0.452 |
| RHMH | ≤ 0.2 |
| RKMN | ≤ 0.2 |
| RCMS | 0.412 |
| WRRW | ≤ 0.2 |
| DIYS | ≤ 0.2 |
| HNSK | ≤ 0.2 |
| TLTK | ≤ 0.2 |
| QTDQ | ≤ 0.2 |
| QSNY | ≤ 0.2 |
| QTNQ | 0.377 |
| QTDH | 0.335 |
| QTDS | 0.331 |
| QTNF | 0.244 |
| QTNS | 0.629 |
| QTNN | 0.327 |
| QTDY | ≤ 0.2 |
| QTNY | 0.431 |
| QCNQ | 0.222 |

| Variant | one-hybrid fitness for binding NBS DNA |
| --- | --- |
| QTNH | 0.495 |
| HFFR | ≤ 0.2 |
| RCTP | ≤ 0.2 |
| EWRC | ≤ 0.2 |
| YVHE | ≤ 0.2 |
| VDSG | ≤ 0.2 |
| HSAM | ≤ 0.2 |
| VVYR | ≤ 0.2 |
| RCAW | 0.431 |
| RSAS | 0.424 |
| RMAN | ≤ 0.2 |
| RTAD | ≤ 0.2 |
| RTAS | 0.454 |
| RSAW | ≤ 0.2 |
| RTAP | ≤ 0.2 |
| RMAS | 0.405 |
| RSAP | ≤ 0.2 |
| RSAD | ≤ 0.2 |
| RMAH | ≤ 0.2 |
| RPAW | ≤ 0.2 |
